According to ChEMBL document CHEMBL1961873, “Compounds: GSK PKIS; Assays: Nanosyn kinase panel” (2012):

Columns and labels:
[1] = molecular target: Mast/stem cell growth factor receptor Kit (Homo sapiens) (UniProt P10721); settings: at 1 µM
[2] = tested on: Mast/stem cell growth factor receptor Kit (Homo sapiens), P10721 [D816V]; settings: at 0.1 µM
[3] = tested on: Mast/stem cell growth factor receptor Kit (Homo sapiens), P10721 [D816V]; settings: at 1 µM
[4] = tested on: Mast/stem cell growth factor receptor Kit (Homo sapiens), P10721 [T670I]; settings: at 0.1 µM
Mast/stem cell growth factor receptor Kit (Homo sapiens), P10721 [T670I], sequence (P10721 whole entry T670I): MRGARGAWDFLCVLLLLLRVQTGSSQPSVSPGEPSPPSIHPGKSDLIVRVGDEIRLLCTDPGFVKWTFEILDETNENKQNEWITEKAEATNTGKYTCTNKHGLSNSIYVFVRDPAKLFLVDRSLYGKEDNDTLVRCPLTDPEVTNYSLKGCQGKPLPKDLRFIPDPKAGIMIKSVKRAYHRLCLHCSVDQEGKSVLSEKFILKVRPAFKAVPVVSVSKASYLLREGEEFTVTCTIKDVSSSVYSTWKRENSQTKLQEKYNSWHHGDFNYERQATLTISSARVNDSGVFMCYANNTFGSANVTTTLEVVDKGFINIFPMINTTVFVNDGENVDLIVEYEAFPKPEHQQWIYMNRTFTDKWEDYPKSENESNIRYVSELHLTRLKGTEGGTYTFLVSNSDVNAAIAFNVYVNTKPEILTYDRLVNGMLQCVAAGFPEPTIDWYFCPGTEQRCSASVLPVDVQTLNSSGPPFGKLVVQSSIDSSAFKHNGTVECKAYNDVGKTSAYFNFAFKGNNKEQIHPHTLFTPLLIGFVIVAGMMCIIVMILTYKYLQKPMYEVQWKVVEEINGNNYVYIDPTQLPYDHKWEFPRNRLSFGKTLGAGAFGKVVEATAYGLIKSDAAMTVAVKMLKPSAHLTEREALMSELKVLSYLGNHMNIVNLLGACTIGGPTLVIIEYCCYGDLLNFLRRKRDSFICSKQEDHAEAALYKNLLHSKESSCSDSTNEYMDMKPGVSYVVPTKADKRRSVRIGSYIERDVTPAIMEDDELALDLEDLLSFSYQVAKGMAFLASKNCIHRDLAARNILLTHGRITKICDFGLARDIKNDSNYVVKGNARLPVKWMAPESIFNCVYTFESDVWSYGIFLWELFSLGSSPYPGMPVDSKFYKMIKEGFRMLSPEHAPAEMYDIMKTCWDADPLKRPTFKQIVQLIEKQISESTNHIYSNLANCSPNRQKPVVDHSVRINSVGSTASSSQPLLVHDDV

[5] = tested on: Mast/stem cell growth factor receptor Kit (Homo sapiens), P10721 [T670I]; settings: at 1 µM
[6] = tested on: Mast/stem cell growth factor receptor Kit (Homo sapiens), P10721 [V560G]; settings: at 0.1 µM
Mast/stem cell growth factor receptor Kit (Homo sapiens), P10721 [V560G], sequence (P10721 whole entry V560G): as the sequence (P10721 whole entry T670I) above, with V560G, I670T counted along it

[7] = tested on: Mast/stem cell growth factor receptor Kit (Homo sapiens), P10721 [V560G]; settings: at 1 µM
[8] = molecular target: Tyrosine-protein kinase Lck (Homo sapiens) (UniProt P06239); settings: at 0.1 µM
Tyrosine-protein kinase Lck (Homo sapiens), sequence (P06239 2-509 limits assumed): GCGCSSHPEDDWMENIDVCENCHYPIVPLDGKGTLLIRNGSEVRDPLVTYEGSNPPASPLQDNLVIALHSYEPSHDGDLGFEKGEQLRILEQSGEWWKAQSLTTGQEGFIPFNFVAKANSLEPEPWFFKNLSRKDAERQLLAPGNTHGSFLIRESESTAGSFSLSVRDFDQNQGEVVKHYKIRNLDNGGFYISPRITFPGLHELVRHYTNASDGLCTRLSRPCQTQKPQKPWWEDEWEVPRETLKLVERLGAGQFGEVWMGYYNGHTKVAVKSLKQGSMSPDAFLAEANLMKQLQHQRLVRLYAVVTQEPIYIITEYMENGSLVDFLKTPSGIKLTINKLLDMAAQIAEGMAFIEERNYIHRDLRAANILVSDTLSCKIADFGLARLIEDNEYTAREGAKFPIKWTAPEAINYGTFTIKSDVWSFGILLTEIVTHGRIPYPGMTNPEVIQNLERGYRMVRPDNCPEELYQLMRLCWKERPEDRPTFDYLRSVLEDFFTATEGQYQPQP

[9] = molecular target: Tyrosine-protein kinase Lck (Homo sapiens) (UniProt P06239); settings: at 1 µM
[10] = molecular target: Leukocyte tyrosine kinase receptor (Homo sapiens) (UniProt P29376); settings: at 0.1 µM
Leukocyte tyrosine kinase receptor (Homo sapiens), sequence (P29376 whole entry): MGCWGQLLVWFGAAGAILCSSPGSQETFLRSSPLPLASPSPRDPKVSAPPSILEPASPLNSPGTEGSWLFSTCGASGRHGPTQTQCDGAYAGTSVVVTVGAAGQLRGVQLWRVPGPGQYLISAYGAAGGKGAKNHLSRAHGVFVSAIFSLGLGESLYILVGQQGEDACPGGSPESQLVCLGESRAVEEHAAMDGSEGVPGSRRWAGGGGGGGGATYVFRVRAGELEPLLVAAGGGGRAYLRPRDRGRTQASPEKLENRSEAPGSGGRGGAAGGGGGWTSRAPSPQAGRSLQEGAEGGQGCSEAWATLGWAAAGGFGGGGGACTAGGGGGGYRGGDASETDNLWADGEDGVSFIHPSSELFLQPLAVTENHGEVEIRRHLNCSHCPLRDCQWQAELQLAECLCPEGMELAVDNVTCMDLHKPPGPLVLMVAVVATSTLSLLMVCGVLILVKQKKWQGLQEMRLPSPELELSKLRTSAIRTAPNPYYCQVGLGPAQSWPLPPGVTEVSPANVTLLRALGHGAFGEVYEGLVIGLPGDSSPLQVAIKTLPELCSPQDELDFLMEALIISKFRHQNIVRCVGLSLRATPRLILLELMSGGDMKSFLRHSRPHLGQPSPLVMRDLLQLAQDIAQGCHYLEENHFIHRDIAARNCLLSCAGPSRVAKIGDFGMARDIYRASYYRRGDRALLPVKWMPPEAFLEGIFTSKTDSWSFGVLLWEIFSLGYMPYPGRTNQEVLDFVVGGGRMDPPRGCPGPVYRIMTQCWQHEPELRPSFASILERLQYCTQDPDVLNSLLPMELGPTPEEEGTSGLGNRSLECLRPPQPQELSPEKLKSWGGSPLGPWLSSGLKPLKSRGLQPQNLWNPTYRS

[11] = molecular target: Leukocyte tyrosine kinase receptor (Homo sapiens) (UniProt P29376); settings: at 1 µM
[12] = molecular target: Tyrosine-protein kinase Lyn (Homo sapiens) (UniProt P07948); settings: at 0.1 µM
Tyrosine-protein kinase Lyn (Homo sapiens), sequence (P07948 2-512 limits assumed): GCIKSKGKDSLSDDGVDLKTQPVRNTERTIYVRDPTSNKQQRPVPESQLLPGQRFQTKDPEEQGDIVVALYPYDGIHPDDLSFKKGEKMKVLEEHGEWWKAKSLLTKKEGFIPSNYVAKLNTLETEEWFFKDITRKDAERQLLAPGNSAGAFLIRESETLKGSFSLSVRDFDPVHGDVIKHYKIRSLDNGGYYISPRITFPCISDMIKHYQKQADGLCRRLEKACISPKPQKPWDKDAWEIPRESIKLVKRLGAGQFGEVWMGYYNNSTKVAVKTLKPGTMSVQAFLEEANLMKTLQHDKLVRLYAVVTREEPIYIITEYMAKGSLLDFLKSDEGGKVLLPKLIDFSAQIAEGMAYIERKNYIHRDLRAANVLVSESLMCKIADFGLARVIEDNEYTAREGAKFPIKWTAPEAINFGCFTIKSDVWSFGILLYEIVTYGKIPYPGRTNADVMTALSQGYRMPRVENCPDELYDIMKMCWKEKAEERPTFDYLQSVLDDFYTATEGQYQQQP

[13] = molecular target: Tyrosine-protein kinase Lyn (Homo sapiens) (UniProt P07948); settings: at 1 µM
[14] = molecular target: Tyrosine-protein kinase Lyn (Homo sapiens) (UniProt P07948); settings: at 0.1 µM; remark: listed apart in the source
[15] = molecular target: Tyrosine-protein kinase Lyn (Homo sapiens) (UniProt P07948); settings: at 1 µM; remark: listed apart in the source
[16] = molecular target: T1, Tyrosine-protein kinase Mer (Homo sapiens) (UniProt Q12866); settings: at 0.1 µM
T1 sequence (whole entry): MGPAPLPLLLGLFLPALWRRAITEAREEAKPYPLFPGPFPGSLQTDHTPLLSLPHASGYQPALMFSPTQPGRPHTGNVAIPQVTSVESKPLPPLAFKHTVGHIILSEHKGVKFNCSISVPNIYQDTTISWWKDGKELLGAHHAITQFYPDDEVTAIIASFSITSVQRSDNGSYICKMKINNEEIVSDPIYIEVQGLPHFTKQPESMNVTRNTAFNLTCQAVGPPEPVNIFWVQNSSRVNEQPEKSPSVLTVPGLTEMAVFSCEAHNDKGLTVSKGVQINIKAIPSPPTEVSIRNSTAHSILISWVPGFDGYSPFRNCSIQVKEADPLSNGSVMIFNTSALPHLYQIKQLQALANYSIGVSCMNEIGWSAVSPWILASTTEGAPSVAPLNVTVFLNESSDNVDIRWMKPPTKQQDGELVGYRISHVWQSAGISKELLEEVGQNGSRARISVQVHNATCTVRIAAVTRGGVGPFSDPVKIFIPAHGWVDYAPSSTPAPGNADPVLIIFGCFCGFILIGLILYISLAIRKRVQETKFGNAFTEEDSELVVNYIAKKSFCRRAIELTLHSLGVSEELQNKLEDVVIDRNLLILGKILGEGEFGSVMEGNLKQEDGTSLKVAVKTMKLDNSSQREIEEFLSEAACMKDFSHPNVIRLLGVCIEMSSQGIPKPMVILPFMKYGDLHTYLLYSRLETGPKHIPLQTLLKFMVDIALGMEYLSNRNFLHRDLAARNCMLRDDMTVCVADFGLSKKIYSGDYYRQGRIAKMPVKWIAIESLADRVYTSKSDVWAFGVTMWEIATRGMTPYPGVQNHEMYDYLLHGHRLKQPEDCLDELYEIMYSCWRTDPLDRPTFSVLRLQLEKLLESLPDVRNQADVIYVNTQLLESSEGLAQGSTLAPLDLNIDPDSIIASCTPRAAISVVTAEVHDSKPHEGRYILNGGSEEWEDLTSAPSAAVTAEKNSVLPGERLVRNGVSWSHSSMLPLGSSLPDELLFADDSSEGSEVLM

[17] = molecular target: T1, Tyrosine-protein kinase Mer (Homo sapiens); settings: at 1 µM
[18] = molecular target: Hepatocyte growth factor receptor (Homo sapiens) (UniProt P08581); settings: at 0.1 µM
Hepatocyte growth factor receptor (Homo sapiens), sequence (P08581 whole entry): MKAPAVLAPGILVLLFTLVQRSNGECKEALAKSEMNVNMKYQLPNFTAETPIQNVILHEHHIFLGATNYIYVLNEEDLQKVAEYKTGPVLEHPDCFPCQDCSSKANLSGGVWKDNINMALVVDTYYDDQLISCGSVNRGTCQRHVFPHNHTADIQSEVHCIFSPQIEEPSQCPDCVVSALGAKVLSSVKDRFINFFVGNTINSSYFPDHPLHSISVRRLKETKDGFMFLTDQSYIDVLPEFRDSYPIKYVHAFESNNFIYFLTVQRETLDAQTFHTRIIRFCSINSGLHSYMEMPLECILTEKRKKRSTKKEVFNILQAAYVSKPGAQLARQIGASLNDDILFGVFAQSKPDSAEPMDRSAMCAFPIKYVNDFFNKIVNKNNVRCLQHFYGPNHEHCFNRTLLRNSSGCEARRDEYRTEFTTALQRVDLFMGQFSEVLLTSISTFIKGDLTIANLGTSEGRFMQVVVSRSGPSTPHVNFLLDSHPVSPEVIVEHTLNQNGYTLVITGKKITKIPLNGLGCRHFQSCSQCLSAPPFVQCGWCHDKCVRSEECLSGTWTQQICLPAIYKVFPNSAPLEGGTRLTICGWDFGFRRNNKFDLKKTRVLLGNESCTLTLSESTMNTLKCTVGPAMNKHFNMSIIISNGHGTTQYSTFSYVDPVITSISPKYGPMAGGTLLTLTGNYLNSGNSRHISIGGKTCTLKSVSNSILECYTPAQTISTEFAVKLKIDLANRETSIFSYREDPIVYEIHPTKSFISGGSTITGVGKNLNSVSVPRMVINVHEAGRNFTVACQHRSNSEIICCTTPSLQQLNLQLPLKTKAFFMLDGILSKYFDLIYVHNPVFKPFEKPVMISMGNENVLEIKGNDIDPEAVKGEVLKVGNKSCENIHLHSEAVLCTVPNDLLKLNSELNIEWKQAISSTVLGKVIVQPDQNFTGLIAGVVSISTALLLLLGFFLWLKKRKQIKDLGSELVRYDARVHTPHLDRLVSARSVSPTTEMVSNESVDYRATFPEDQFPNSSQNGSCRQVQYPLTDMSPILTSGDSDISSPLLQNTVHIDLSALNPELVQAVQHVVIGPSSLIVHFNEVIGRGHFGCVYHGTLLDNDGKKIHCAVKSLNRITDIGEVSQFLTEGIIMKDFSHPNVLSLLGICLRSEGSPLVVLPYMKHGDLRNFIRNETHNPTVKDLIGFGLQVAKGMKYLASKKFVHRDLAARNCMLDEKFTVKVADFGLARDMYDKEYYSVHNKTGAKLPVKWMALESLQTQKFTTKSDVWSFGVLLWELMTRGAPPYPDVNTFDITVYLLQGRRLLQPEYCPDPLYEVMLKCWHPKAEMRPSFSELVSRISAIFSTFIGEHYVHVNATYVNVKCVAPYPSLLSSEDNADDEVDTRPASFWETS

[19] = molecular target: Hepatocyte growth factor receptor (Homo sapiens) (UniProt P08581); settings: at 1 µM
[20] = molecular target: T2, Muscle, skeletal receptor tyrosine-protein kinase (Homo sapiens) (UniProt O15146); settings: at 0.1 µM;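 also: values are mean inhibition of MuSK from the GSK PKIS kinase screening panel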
T2 sequence (whole entry): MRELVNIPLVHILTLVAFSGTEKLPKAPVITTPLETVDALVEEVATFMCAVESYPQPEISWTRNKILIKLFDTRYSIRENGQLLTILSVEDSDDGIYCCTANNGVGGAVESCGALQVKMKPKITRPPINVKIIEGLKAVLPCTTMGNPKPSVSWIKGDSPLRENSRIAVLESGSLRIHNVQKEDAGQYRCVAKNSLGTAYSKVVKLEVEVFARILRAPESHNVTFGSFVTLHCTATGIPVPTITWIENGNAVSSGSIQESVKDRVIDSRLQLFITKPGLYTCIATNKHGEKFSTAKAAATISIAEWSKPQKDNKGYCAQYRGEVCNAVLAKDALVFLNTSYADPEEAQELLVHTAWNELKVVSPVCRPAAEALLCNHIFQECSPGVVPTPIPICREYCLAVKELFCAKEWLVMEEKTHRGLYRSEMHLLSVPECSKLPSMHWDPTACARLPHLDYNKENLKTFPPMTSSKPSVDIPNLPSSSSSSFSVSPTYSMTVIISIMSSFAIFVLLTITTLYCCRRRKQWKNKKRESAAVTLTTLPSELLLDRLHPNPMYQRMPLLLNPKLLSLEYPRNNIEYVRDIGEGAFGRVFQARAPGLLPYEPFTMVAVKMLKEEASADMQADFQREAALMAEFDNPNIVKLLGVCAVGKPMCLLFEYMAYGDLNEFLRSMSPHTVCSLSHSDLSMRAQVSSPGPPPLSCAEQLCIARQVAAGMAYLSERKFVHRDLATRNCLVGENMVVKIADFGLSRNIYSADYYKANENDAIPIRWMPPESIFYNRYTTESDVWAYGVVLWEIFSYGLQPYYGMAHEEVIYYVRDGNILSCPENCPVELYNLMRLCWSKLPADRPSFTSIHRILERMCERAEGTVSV

Mast/stem cell growth factor receptor Kit (Homo sapiens), sequence (P10721 whole entry): as the sequence (P10721 whole entry T670I) above, with I670T counted along it
Mast/stem cell growth factor receptor Kit (Homo sapiens), P10721 [D816V], sequence (P10721 whole entry D816V): as the sequence (P10721 whole entry T670I) above, with I670T, D816V counted along it

Row | Structure (SMILES) | inhibition [1] [%] | inhibition [2] [%] | inhibition [3] [%] | inhibition [4] [%] | inhibition [5] [%] | inhibition [6] [%] | inhibition [7] [%] | inhibition [8] [%] | inhibition [9] [%] | inhibition [10] [%] | inhibition [11] [%] | inhibition [12] [%] | inhibition [13] [%] | inhibition [14] [%] | inhibition [15] [%] | inhibition [16] [%] | inhibition [17] [%] | inhibition [18] [%] | inhibition [19] [%] | inhibition [20] [%]
1 | NS(=O)(=O)c1ccc(-c2cc3ccncc3cc2OCc2ccccc2)cc1 | 8.06 | 2.17 | 3.92 | 2.02 | 4.23 | 0.41 | 0.33 | 1.15 | 3.87 | 6.08 | 14.8 | 5.43 | 8.06 | 4.33 | 5.23 | 0.4 | 1.77 | 9.74 | 5.85 | 1.45
2 | COc1cccc(-n2nc(C)c3c(N/N=C(\C)c4ccncc4)ncnc32)c1 | 2.68 | -0.3 | -0.84 | -1.32 | 0.13 | 2.07 | 0.19 | 0.65 | 2.98 | 1.52 | 1.76 | 1.67 | 2.24 | 2.02 | 1.38 | 1.59 | -0.09 | -1.53 | -2.4 | 0.43
3 | NS(=O)(=O)c1cccc(Nc2cc(-c3ccc(F)cc3)n[nH]2)c1 | 84.5 | 2.34 | 4.52 | 3.28 | 20.1 | 6.14 | 38 | 1.18 | 6.1 | 3.59 | 4.08 | 5.86 | 10.7 | 3.31 | 8.61 | 1.94 | 2.95 | 9.61 | 4.41 | 3.78
4 | Cc1ccc(O)cc1Nc1ccnc2ccc(S(C)(=O)=O)cc12 | 48.2 | 38.2 | 84.5 | 4.38 | 8 | 8.1 | 53.7 | 86.3 | 97.1 | 4.66 | 10.2 | 93.2 | 96.7 | 91.9 | 96.2 | 3.15 | 4.83 | 5.51 | -0.38 | 2.4
5 | O=S(=O)(CCOCc1ccc(-c2ccc3ncnc(Nc4ccc(OCc5cccc(F)c5)c(Cl)c4)c3c2)o1)c1ccccc1 | 0.51 | 0.43 | -1.83 | 5.11 | 0.78 | -1.47 | -2.4 | 1.96 | 3.4 | 2.35 | 3.13 | 1.13 | 2.54 | -1.61 | -0.4 | -1.18 | 6.22 | 0.79 | 8.46 | 4.67
6 | CS(=O)(=O)Nc1cccc(-c2ccc3c(NC(=O)C4CC4)n[nH]c3c2)c1 | -3.67 | 1.45 | 0.35 | -1.01 | -2.29 | 0.19 | 0.6 | 1.99 | 6.14 | 1.68 | 1.06 | 1.17 | 1.49 | 0.4 | -0.21 | 1.36 | 1.01 | 5.25 | 1.91 | 0.75
7 | COc1cc2ncnc(Nc3ccc4c(cnn4Cc4ccccc4)c3)c2cc1OC | 9.47 | 1.06 | 2.79 | 2.31 | 2.58 | -3.09 | 2.41 | 19.5 | 61.1 | 2.67 | 2.45 | 10.4 | 46.1 | 7.01 | 40.7 | 7 | 45.5 | 2.31 | 4.07 | 3.2
8 | Cc1cc(-c2ccccn2)cc(C)c1/C=C/c1cncc(-c2nn[nH]n2)c1 | 6.45 | 0.82 | -1.39 | 5.04 | 0.22 | -3.07 | -1.86 | 4.47 | 12.1 | 4.42 | 4.93 | 3.33 | 14 | 0.35 | 9.56 | -0.39 | 3.73 | 2.88 | 4.32 | 3.02
9 | Cc1cc(Cl)cc2c1NC(=O)C2=NNc1ccc(S(N)(=O)=O)cc1 | 12.9 | 4.18 | -3.52 | 2.4 | 3.29 | 2.2 | 7.35 | 1.9 | 1.89 | 2.82 | 2.25 | 3.74 | 4.11 | 2.32 | 4.84 | 0.38 | 0.48 | -0.26 | 5.08 | 2.21
10 | Nc1ccc(C#Cc2cncnc2Nc2ccc(OCc3cccc(F)c3)c(Cl)c2)cc1 | 5.56 | 2.12 | 3.81 | 1.88 | 3.05 | -3.03 | -1.6 | 2.57 | 4.92 | 3.5 | 3.27 | 3.52 | 4.42 | 3.04 | 3.28 | 1.5 | 2.05 | 1.74 | 3.8 | -0.05
11 | NS(=O)(=O)c1cccc(-c2cc3ccncc3cc2OCc2ccccc2)c1 | 8.38 | 6.43 | 5.87 | 2.04 | 1.1 | 3.77 | 9.47 | 2.52 | 5.46 | 2.44 | 1.46 | 5.16 | 6.45 | 2.95 | 3.74 | 4.79 | 8.95 | 3.75 | 4.68 | 0.26
12 | Nc1nccc(-c2c(-c3ccc(F)cc3)nn3cc(C(F)(F)F)ccc23)n1 | 1.1 | 1.51 | -0.82 | -0.08 | -0.07 | 1.43 | 0.2 | 2.62 | 4.27 | 1.83 | 2.62 | 1.67 | 2.06 | 1.33 | 2.59 | -0.89 | 0.12 | 2.79 | 0.01 | -1.22
13 | Cc1ccc(C(=O)NC2CC2)cc1-c1ccc2[nH]ncc2c1 | 9.73 | -2.2 | -3.32 | -2.37 | -3.32 | 1.39 | 6.83 | -0.97 | 1.92 | -2.04 | -2.27 | -2.45 | -0.16 | -2.22 | -0.48 | -1.71 | 1.57 | -0.6 | -1.74 | 0.78
14 | CN(C)C(=O)O[C@H]1CN[C@H](C#Cc2cc3ncnc(Nc4ccc(OCc5cccc(F)c5)c(Cl)c4)c3s2)C1 | 3 | 2.35 | -1.14 | 1.09 | 0.88 | 0.04 | 2.8 | 1.92 | 3.02 | 1.7 | 3.95 | 3.87 | 4.57 | 1.48 | 3.94 | 0.43 | 3.05 | 1.84 | 6.26 | 2.98
